Measurements: PubChem BioAssay
Calls of active or inactive are those of the source.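 How the source made its calls, unless noted: active means binding below the plate cutoff, the plate median minus 3 SD, with a reading above zero; inconclusive means below the plate cutoff but reading exactly zero; inactive means the rest.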

What was measured:
[1] = inhibitors of CD8+ T cell-vesicle binding, pilot screen, LFA-1/ICAM-1 modulator project, MLPCN validation set, flow cytometry (AID 2523;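 active means response below a set limit, under 55% cells CD8-positive and vesicle-bound, and CD8 cells' 90th-percentile brightness under 279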;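 on vesicle binding response: mean PE anti-B7-1 fluorescence of CD8+ cells relative to row control; 100% = QL9-loaded vesicles with DMSO vehicle in the same plate row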); settings: 2C mouse CD8+ T cells, at 7 µM, stronger effect = lower value; double positive events: measured here: CD8+/vesicle+ event percentage
[2] = target: Integrin beta-1 (Homo sapiens) + Integrin alpha-4 (Homo sapiens) (UniProt P13612+P05556); assay: inhibition of HUTS-21 binding to VLA-4, pilot screen, VLA-4 allosteric modulator project, U937 cells, HUTS-21 mAb, flow cytometry, validation set (AID 2674;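 active means inhibition above 50%, about 3 SD of the validation set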;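 further: antibody binding induced by the VLA-4 ligand LDV present at three times its Kd; 0% = LDV ligand with antibody and no compound and 100% = antibody without LDV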); settings: HUTS-21 LIBS mAb binding, at 6.7 µM, stronger effect = higher value, binding induced by LDV ligand
Integrin beta-1 (Homo sapiens) + Integrin alpha-4 (Homo sapiens), sequence (P05556 whole entry, looked up): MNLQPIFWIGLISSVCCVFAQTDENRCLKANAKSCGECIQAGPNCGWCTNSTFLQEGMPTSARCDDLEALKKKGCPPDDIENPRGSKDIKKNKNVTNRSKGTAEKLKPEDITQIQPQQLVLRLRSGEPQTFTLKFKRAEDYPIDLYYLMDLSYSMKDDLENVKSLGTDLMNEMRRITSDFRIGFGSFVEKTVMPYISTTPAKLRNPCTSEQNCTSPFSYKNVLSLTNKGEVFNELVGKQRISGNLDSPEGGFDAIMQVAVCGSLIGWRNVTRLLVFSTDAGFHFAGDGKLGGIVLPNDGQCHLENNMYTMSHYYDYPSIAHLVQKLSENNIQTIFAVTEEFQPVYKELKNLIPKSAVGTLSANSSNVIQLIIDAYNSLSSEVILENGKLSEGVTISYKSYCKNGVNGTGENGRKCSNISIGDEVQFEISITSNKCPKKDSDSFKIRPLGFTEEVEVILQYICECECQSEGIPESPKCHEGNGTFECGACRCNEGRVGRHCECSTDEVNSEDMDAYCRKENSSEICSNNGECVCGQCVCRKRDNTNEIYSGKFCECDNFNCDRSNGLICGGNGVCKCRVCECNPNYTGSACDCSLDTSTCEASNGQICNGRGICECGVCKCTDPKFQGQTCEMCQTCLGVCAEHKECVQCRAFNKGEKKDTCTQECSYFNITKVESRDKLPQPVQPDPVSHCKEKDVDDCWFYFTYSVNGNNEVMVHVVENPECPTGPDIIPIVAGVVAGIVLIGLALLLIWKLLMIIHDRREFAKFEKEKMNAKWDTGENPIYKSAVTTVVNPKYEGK
Integrin beta-1 (Homo sapiens) + Integrin alpha-4 (Homo sapiens), sequence (P13612 whole entry, looked up): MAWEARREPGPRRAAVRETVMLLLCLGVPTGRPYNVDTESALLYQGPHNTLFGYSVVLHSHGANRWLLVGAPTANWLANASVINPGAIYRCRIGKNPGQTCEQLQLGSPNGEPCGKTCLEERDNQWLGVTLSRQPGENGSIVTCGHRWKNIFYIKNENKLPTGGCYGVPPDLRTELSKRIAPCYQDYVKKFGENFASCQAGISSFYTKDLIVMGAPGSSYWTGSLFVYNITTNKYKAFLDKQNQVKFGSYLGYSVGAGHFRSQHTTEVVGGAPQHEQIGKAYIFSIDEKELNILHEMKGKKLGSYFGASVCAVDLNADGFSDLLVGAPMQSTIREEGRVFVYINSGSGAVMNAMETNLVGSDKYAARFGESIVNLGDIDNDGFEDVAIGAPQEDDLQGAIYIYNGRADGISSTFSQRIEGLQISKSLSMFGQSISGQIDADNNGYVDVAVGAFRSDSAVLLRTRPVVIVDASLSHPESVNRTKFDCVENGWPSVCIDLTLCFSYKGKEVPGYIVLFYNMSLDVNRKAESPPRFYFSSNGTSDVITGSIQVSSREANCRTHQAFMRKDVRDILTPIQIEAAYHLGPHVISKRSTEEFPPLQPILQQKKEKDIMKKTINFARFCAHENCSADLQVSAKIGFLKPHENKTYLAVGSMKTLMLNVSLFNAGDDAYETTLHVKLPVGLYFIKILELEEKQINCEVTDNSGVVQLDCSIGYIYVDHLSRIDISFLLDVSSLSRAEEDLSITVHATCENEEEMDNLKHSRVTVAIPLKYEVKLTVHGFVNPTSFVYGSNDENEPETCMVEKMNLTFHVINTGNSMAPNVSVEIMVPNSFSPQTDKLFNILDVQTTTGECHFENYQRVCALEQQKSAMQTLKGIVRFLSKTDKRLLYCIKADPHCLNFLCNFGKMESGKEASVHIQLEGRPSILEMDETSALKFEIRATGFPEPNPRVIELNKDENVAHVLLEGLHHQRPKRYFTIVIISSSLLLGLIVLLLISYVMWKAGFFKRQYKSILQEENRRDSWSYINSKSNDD

[3] = superoxide lowering in aged yeast cells, pilot screen, validation compound set (AID 2706;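 active means superoxide response below 65% of plate, a cut near 3 SD across the whole screen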;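 further: yeast exposed to compound for one week at 30 degrees C before staining; 100% = mean of all compound wells on the same plate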); settings: S. cerevisiae aging, superoxide DHE fluorescence; at 10 µM, stronger effect = lower value
[4] = target: Beta-adrenergic receptor kinase 1 (Homo sapiens) (UniProt P25098); assay: GRK2 binders displacing RNA aptamer, biochemical, validation, human GRK2, bead flow cytometry (AID 488806;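 active means aptamer binding inhibition above 30%, about 3 SD of noise from non-fluorescent compounds; inactive means inhibition at or below 30%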); settings: bead-bound GRK2, FAM-aptamer displacement, at 10 µM, stronger effect = higher value
Beta-adrenergic receptor kinase 1 (Homo sapiens), sequence (P25098 whole entry, looked up): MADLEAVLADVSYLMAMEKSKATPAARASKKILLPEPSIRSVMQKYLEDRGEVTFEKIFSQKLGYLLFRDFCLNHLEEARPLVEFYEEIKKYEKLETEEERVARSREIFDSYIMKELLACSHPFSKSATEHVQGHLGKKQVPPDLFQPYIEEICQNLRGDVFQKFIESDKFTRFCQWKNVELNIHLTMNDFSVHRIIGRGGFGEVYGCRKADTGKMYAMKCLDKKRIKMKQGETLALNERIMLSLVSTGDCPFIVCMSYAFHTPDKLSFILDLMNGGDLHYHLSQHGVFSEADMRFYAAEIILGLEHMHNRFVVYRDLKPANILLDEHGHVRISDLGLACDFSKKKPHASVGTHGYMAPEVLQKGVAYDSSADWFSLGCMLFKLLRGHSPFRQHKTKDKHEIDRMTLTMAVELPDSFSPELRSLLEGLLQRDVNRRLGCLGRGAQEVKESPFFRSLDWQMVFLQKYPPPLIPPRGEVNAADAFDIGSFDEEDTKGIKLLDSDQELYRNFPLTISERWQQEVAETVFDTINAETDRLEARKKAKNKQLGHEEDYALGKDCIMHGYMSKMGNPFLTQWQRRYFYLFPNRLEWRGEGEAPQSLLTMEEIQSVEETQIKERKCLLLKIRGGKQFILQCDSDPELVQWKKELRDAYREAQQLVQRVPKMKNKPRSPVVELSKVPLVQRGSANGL

[5] = target: AP-2 complex subunit beta (Homo sapiens) (UniProt P63010); assay: inhibitors of arrestin peptide binding to AP2, pilot screen, biochemical, validation set, GST-AP2 beads, flow cytometry (AID 504541;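 active means inhibition above 54%, about 3 SD of non-fluorescent compounds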;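 further: AP2 carries R879A mutation and is captured from E. coli lysate; bead-bound FITC arrestin peptide fluorescence measuring arrestin peptide binding to AP2; 0% = DMSO wells and 100% = excess unlabeled arrestin peptide control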); settings: FITC arrestin peptide, at 10 µM, stronger effect = higher value, AP2 beta2 appendage fragment, R879A mutant
AP-2 complex subunit beta (Homo sapiens), sequence (P63010 whole entry, looked up, the tested form may be a part, one chain of several): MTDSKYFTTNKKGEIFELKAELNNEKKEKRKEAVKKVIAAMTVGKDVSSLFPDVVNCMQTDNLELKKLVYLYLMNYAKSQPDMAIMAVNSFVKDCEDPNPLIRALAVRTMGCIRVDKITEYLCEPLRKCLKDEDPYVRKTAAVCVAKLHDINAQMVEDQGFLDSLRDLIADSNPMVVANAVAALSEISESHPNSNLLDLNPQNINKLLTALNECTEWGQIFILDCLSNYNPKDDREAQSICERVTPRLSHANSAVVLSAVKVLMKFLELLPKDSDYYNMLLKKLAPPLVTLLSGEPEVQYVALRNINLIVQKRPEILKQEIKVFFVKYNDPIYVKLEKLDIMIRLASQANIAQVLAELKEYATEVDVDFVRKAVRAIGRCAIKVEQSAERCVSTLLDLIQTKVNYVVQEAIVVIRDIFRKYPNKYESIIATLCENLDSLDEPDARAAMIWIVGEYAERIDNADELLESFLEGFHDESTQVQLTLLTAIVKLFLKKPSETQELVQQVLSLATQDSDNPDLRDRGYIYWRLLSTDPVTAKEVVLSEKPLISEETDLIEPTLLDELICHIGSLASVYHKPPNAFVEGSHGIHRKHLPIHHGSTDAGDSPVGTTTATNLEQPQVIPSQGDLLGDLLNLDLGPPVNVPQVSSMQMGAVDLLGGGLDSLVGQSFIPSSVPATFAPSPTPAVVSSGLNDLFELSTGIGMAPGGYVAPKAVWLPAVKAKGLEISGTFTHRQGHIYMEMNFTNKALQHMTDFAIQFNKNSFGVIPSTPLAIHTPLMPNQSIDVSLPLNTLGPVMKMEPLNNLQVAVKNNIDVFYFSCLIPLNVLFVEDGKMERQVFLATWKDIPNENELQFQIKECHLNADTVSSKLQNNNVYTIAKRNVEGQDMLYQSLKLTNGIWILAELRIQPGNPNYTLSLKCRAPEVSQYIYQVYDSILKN

[6] = yeast V-ATPase proton transport modulators, S. cerevisiae, pHLuorin, HTS validation (AID 504600; in the data active means response above about 15%;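 further: plate controls were DMSO for no effect and reference compound for full effect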); settings: S. cerevisiae pHLuorin cytosolic pH, at 10 µM, stronger effect = higher value
[7] = system: anti-desmoglein-3 scFv antibody binding to human DSG3; assay: inhibitors of anti-DSG3 scFv binding to DSG3, pilot screen, biochemical, validation compound set, bead-based, flow cytometry (AID 588368); settings: Protein G beads, DSG3-Fc, scFv-GFP binding, at 10 µM, stronger effect = lower value;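 further: signal is the median channel fluorescence of bead-bound GFP antibody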
[8] = inhibitors of fungal efflux pumps CDR1, CDR2, MDR1, pilot screen, validation compound set, multiplex, phenotypic (AID 588506;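 active means efflux inhibition above 0.42, the validation set average plus 4 SD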;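 further: Nile Red retained in cells so higher fluorescence means more efflux inhibition; 0 = negative control wells and 1 = enniatin B 25 µM full block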); settings: S. cerevisiae pump-expressing triplex, Nile Red efflux flow cytometry; at 10 µM; stronger effect = higher value; the pumps come from Candida albicans
[9] = target: ATP-binding cassette sub-family B member 6 (Homo sapiens) (UniProt Q9NP58); assay: ABCB6 transporter inhibitors, pilot screen, K562-ABCB6 cells, flow cytometry, validation set (AID 588550;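 active means inhibition above the screen-wide mean plus 3 SD, about 51%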;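 further: 0% = DMSO wells and 100% = benzethonium chloride 70 µM positive control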); settings: K562-ABCB6 porphyrin accumulation, 1 h, at 10 µM, stronger effect = higher value
ATP-binding cassette sub-family B member 6 (Homo sapiens), sequence (Q9NP58 whole entry, looked up): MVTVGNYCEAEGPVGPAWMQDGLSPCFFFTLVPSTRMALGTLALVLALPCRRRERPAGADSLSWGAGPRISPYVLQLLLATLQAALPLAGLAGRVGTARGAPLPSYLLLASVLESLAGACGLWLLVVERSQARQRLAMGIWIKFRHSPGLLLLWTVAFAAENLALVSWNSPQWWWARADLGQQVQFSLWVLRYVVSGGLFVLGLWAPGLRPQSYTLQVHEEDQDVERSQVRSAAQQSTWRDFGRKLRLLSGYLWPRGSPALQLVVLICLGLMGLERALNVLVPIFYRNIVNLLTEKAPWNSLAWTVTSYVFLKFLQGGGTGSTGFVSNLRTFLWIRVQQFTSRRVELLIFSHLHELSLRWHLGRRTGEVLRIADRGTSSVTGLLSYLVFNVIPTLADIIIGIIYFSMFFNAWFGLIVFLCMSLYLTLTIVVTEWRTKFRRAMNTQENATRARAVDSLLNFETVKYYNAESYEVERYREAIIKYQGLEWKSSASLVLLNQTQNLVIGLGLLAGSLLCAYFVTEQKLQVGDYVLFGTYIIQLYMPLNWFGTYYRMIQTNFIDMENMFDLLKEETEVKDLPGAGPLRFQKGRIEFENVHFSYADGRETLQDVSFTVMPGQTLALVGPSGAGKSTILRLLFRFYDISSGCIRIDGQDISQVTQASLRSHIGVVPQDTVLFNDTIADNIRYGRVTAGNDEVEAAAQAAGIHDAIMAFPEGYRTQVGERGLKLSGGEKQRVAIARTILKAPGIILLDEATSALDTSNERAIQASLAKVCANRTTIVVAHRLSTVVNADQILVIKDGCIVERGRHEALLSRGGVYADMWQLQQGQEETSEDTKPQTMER

[10] = promoters of myeloid differentiation in arrested cells, primary screen, cell-based, GFP/MAC1 double positive, flow cytometry, validation set (AID 588685;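 active means differentiation response of at least 50%, scaled between solvent and reference control, from cells with both markers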;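 further: compound exposure lasts four days before antibody staining and flow analysis; 0% = DMSO wells and 100% = 5 µM fulvestrant positive control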); settings: ER-HoxA9 marrow cells, stronger effect = higher value, normalized: vehicle 0, fulvestrant 100

COc1ccc(-c2coc3cc(OC(=O)N4CCOCC4)ccc3c2=O)cc1
inactive: vesicle binding response [1] 185% | inhibition [2] -9.57% | superoxide response (% of plate) [3] 105% | aptamer binding inhibition [4] -3% | inhibition [5] -9.14% | response [6] 4.61% | binding (% of control) [7] 109% | efflux inhibition (fraction of control) [8] -0.16 | inhibition [9] 10% | differentiation response [10] 19.2%
62.6%: double positive events [1]

CC(=O)N=c1sc(S(N)(=O)=O)nn1C
inactive: vesicle binding response [1] 166% | inhibition [2] -9.57% | superoxide response (% of plate) [3] 97% | aptamer binding inhibition [4] 4% | inhibition [5] -6.47% | response [6] -25.8% | binding (% of control) [7] 99.6% | efflux inhibition (fraction of control) [8] -0.01 | inhibition [9] 8% | differentiation response [10] 11.1%
48.1%: double positive events [1]

Cc1c(OCC(=O)NC(Cc2c[nH]c3ccc(O)cc23)C(=O)O)ccc2c3c(c(=O)oc12)CCC3 (configuration not stated)
inactive: vesicle binding response [1] 218% | inhibition [2] 6.29% | superoxide response (% of plate) [3] 87.9% | aptamer binding inhibition [4] 3% | inhibition [5] 3.65% | response [6] 6.27% | binding (% of control) [7] 101% | efflux inhibition (fraction of control) [8] -0.5 | inhibition [9] 11% | differentiation response [10] -22.8%
51.4%: double positive events [1]

Oc1ccc(/C=C/c2cc(O)cc(O)c2)cc1
inactive: vesicle binding response [1] 225% | inhibition [2] -6.77% | superoxide response (% of plate) [3] 96.3% | aptamer binding inhibition [4] 2% | inhibition [5] 7.43% | response [6] -1.9% | binding (% of control) [7] 97.2% | efflux inhibition (fraction of control) [8] -0.43 | inhibition [9] 6% | differentiation response [10] -16.4%
52.4%: double positive events [1]

CC(C)OC(=O)C(C)(C)Oc1ccc(C(=O)c2ccc(Cl)cc2)cc1
54.1%: double positive events [1]
inactive: vesicle binding response [1] 223% | inhibition [2] 12.8% | superoxide response (% of plate) [3] 106% | aptamer binding inhibition [4] -1% | inhibition [5] -5.48% | response [6] 0.98% | binding (% of control) [7] 103% | efflux inhibition (fraction of control) [8] -0.09 | inhibition [9] 7% | differentiation response [10] -13.1%

COc1cc2cc(C(=O)O)n(C)c2c(OC)c1OC
54.5%: double positive events [1]
inactive: vesicle binding response [1] 184% | inhibition [2] 5.36% | superoxide response (% of plate) [3] 103% | aptamer binding inhibition [4] -6% | inhibition [5] 17.7% | response [6] -19.4% | binding (% of control) [7] 106% | efflux inhibition (fraction of control) [8] -0.01 | inhibition [9] 2% | differentiation response [10] -3.43%

O=C(NCC1CCCCN1)c1cc(OCC(F)(F)F)ccc1OCC(F)(F)F (configuration not stated)
inactive: vesicle binding response [1] 183% | inhibition [2] 1.62% | superoxide response (% of plate) [3] 102% | aptamer binding inhibition [4] -3% | inhibition [5] -20.4% | response [6] 0.89% | binding (% of control) [7] 103% | efflux inhibition (fraction of control) [8] -0.05 | inhibition [9] 14% | differentiation response [10] -8.27%
51.3%: double positive events [1]
